According to PubChem BioAssay (NCATS):
“And” between values parts separate entries of the source, which are not always exact repeats. Equal values may be shown once. Results filed as inconclusive are left out. Where a call stands in place of a potency, no number is given. Some structures have more than one record in an assay (separate samples or runs), and their calls can disagree. The source made the active and inactive calls. Unless noted, calls follow the shape of the dose curve; as a rule, active = well fitted curve in the direction sought with a large enough effect; inconclusive = small, poorly fitted or top-dose-only effect, or another doubt; inactive = no such curve, though single readings can be large; an effect the other way counts as inactive or inconclusive.

Columns and labels:
[1] = target: Cytochrome P450 1A2 (Homo sapiens) (UniProt P05177); test: p450-cyp1a2 (AID 410; calls by dose curve; also: potency is read from the fitted curve at half-maximal effect)
Chain of Cytochrome P450 1A2 (Homo sapiens) (P05177 whole entry, looked up): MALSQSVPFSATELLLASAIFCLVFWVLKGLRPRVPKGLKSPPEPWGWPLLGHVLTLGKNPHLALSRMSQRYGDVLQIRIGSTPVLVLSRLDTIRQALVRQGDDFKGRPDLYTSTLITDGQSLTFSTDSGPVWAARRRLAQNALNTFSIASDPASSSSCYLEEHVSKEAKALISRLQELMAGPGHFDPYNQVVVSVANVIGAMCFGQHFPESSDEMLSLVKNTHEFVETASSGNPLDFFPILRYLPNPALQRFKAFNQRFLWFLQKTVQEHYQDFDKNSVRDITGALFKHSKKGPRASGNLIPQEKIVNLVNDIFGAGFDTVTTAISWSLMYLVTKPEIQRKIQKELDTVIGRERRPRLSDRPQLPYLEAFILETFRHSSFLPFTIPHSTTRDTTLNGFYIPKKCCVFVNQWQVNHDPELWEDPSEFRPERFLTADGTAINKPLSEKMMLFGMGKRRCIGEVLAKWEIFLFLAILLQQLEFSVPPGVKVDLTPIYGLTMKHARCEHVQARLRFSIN
Procedure, shortened: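 Read-out is luminescence from luciferin produced by CYP1A2 demethylation of Luciferin-ME (100uM, at Km). Detection reagent stopped the 60 min NADPH-dependent reaction; signals were normalized to 57 uM furafylline.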

[2] = target: Glucocorticoid receptor (Homo sapiens) (UniProt P04150); test: GR-GFP Redistribution (AID 450;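 active = compounds whose dose series gives a full or clear partial fitted curve of increased nuclear translocation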; also: potency is read from the fitted curve at half-maximal effect); conditions: U2OS GR-GFP nuclear translocation, laser cytometry, 2 h
Chain of Glucocorticoid receptor (Homo sapiens) (P04150 whole entry, looked up, the tested form may be a part): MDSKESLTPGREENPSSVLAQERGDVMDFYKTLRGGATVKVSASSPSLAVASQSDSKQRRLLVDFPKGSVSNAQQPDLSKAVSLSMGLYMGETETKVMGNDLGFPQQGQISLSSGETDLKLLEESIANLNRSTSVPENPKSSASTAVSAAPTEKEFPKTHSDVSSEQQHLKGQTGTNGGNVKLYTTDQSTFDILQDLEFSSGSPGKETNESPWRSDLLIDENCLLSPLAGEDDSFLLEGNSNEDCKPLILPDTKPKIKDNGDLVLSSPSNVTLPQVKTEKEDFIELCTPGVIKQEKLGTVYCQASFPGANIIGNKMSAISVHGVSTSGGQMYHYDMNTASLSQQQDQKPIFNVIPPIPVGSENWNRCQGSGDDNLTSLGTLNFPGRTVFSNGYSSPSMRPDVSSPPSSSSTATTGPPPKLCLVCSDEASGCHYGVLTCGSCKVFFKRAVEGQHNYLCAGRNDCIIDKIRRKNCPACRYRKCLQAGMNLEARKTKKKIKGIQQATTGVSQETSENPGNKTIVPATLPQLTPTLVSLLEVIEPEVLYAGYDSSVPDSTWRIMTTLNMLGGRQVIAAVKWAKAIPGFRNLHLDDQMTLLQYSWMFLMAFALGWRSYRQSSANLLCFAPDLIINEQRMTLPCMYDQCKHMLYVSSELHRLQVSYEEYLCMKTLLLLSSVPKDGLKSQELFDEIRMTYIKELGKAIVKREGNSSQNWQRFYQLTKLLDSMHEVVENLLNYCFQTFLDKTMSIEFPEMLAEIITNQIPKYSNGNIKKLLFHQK

[3] = target: Glucocorticoid receptor (Homo sapiens) (UniProt P04150); test: GR-EFC Redistribution (AID 451; calls by dose curve; also: potency is read from the fitted curve at half-maximal effect); conditions: CHO-K1 GR-EFC translocation, beta-gal luminescence, 2 h
Procedure, shortened: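 CHO-K1 cells expressing nuclear EA and GR-ED fragments of b-gal; compounds titrated up to 46 uM final, 2 h at 37 C. GR nuclear translocation read as complemented b-gal luminescence after 1 h RT detection.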

[4] = target: Mitogen-activated protein kinase 10 (Mus musculus) (UniProt Q61831); test: JNK3 AlphaScreen Assay (AID 530; active = well fitted curve in either direction with a large enough effect, not every such curve was filed as active;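 also: kinase came from lysate of stimulated human HepG2 cells; signal reports phosphorylation of biotinylated GST-cJun 1-79 at Ser73 with 10 µM ATP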)
Procedure, shortened: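 HepG2 lysate (IL-1b/TNFa pre-activated) + biotin-GST-cJun 1-79 + anti-pSer73 cJun; cpd titration, 15 min RT; ATP 10 uM start; Tris pH 7.6, MgCl2, DTT, vanadate; beads in EDTA buffer; AlphaScreen.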

[5] = target: 3',5'-cyclic-AMP phosphodiesterase 4B (Homo sapiens) (UniProt Q07343); test: qHTS Assay for Inhibitors of PDE-IV (AID 607; active = well fitted activation curve with a large enough effect in the main read-out, with a control signal flat, not every such curve was filed as active)
Chain of 3',5'-cyclic-AMP phosphodiesterase 4B (Homo sapiens) (Q07343 whole entry, looked up): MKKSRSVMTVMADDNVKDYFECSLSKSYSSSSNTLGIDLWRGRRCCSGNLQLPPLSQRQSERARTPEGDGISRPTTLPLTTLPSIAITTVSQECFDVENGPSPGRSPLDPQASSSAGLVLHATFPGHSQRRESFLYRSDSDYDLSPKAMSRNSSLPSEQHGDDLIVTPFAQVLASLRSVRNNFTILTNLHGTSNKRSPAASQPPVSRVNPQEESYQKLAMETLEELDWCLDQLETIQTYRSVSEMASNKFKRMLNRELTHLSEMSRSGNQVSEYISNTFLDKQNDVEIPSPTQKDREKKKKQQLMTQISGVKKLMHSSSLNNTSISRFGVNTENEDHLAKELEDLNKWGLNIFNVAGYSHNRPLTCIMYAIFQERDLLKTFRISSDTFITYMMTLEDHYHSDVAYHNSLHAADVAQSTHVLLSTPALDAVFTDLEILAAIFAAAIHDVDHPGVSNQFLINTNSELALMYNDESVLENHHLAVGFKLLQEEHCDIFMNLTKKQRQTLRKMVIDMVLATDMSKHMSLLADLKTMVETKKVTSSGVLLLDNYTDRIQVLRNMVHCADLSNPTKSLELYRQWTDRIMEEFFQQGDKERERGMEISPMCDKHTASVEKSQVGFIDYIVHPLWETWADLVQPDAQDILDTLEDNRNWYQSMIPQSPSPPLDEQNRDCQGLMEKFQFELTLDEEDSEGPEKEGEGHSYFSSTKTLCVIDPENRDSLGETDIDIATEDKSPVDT
Procedure, shortened: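 Live HEK293 cells with a modified cyclic nucleotide-gated (CNG) channel report intracellular cAMP via membrane-potential dye fluorescence (ex 535/em 590 nm). Endogenous PDE-IV was targeted. Compounds were tested at up to 22.9 uM final; RO 20-1724 100 uM served as control.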

[6] = qHTS Assay for Lipid Storage Modulators (AID 1519; calls by dose curve); conditions: Drosophila S3 cells, BODIPY lipid droplet/cell ratio, laser cytometry, cells loaded with oleic acid
Procedure, shortened: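 Cells seeded at 5,000 per well were treated with compounds over a concentration series and loaded with oleic acid (400 uM, as added). Lipid droplet fluorescence (488 nm excitation, 500-530 nm channel) was read by laser-scanning cytometry and normalized to 20 uM Triacsin C.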

[7] = target: Ubiquitin carboxyl-terminal hydrolase 1 (Homo sapiens) (UniProt O94782); test: Inhibitors of USP1/UAF1: Pilot qHTS (AID 504865);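 also: rhodamine fluorescence freed from ubiquitin-rhodamine substrate followed over time; top concentration of the series differs between compounds; nearly all actives have a fitted effect of over 35% in size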
Chain of Ubiquitin carboxyl-terminal hydrolase 1 (Homo sapiens) (O94782 whole entry, looked up): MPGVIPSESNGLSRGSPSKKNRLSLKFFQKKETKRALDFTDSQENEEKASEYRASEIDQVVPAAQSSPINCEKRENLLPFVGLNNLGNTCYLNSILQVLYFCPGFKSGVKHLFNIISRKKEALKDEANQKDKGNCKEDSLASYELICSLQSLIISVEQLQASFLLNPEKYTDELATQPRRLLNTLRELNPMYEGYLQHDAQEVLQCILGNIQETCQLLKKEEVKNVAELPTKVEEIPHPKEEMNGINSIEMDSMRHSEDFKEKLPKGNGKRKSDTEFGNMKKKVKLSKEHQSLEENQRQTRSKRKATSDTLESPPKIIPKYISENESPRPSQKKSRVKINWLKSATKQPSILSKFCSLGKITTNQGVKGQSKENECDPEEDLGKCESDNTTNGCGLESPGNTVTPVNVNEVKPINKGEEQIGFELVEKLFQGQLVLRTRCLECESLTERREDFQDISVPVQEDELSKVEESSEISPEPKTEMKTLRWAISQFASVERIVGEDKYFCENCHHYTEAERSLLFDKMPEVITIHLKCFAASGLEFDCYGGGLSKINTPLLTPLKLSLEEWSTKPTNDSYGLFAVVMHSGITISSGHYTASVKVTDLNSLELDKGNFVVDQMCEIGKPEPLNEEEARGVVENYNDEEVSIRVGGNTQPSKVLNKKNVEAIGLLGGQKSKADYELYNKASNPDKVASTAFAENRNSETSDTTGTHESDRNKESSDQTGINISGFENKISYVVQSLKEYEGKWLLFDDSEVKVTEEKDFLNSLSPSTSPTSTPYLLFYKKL
Procedure, shortened: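 1nM USP1/UAF1 + cpd, 15 min RT; start w/ Ub-Rho 150nM final; kinetic FL 480/540 nm, 6 reads q60 s. Buffer 50mM HEPES pH 7.8, 0.5mM EDTA, 1mM TCEP, 0.01% Tween-20, 0.1 mg/ml BSA.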

[8] = target: DNA dC->dU-editing enzyme APOBEC-3G (Homo sapiens) (UniProt Q9HC16); test: qHTS for inhibitors of Vif-A3G interactions: Validation (AID 588379)
Chain of DNA dC->dU-editing enzyme APOBEC-3G (Homo sapiens) (Q9HC16 whole entry, looked up): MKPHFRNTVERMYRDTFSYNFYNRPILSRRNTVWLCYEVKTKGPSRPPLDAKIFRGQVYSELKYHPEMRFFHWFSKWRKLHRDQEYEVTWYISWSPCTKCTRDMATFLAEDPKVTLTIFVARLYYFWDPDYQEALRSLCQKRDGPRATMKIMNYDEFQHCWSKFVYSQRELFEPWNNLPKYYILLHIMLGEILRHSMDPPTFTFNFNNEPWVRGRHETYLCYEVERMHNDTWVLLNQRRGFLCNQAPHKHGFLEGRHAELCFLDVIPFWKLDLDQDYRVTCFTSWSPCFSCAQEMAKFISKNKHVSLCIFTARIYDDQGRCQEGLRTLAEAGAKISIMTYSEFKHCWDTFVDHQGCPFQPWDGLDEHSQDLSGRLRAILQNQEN
Procedure, shortened: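 Yellow fluorescence (Ex 488, Em 500-530) of Vif-coexpressing HeLa A3G-eYFP cells, scanned by Acumen cytometer, reports blocked A3G degradation. Cells plated at 700/well overnight at 37 deg C before compound addition, then a further overnight compound incubation at 37 deg C.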

[9] = system: Zika virus NS2B-NS3 protease; test: Primary screen GU AMC qHTS for Zika virus inhibitors (AID 1347154); also: nearly all actives have a fitted effect of over 70% in size
Procedure, shortened: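 Unlinked Zika NS2B hydrophilic domain–NS3 protease complex at 25 nM in 10 mM Tris-HCl pH 8.0, 0.01% Tween 20, with an AMC peptide substrate. Fluorescence change (340/450 nm) over 15 min at room temperature, normalized to controls, fitted to 4-parameter Hill.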

[10] = Primary qHTS for small molecule stabilizers of the endoplasmic reticulum resident proteome: Secreted ER Calcium Modulated Protein (SERCaMP) assay (AID 1508630)
Procedure, shortened: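 The SH-SY5Y reporter protocol was run at 3 concentrations up to 38.3 uM (primary) or 11 concentrations (follow-up): 16 h compound, 100 nM thapsigargin for 4 h, then extracellular luciferase luminescence.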

[11] = AP1 Signaling Pathway (AID 357; active = well fitted curve in either direction with a large enough effect, not every such curve was filed as active;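 also: ME-180 reporter cells stimulated with EGF at its EC50 level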); conditions: ME-180 AP-1-bla reporter, EGF-induced, beta-lactamase ratio, 5 h; at 38 µM (top of the series)
Procedure, shortened: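 In this screen, ME-180 cells in Opti-MEM with 0.5% dialyzed FBS received EC50 EGF and compound titrations for 5 h. AP-1 reporter beta-lactamase was detected via CCF4 ratio, giving AC50 for positive and negative modulators.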

[12] = NFAT Signaling Pathway (AID 444; active = well fitted curve in either direction with a large enough effect, not every such curve was filed as active;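 also: carbachol stimulus at about its EC50 of 1 µM final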); conditions: Jurkat NFAT-bla M1, carbachol, beta-lactamase ratio, 5 h; at 38 µM (top of the series)
Procedure, shortened: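 Jurkat cells with NFAT-driven β-lactamase reporter and co-expressed M1 receptor, stimulated with carbachol (final 1 uM, ~EC50), compound titration, 5 h at 37 °C. CCF4 loaded 1 h at RT; 460/530 nm ratio gave %activity and AC50.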

[13] = Stat Signaling Pathway (AID 446; active = well fitted curve in either direction with a large enough effect, not every such curve was filed as active;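 also: ME-180 cervical cancer cells given 40 pM IL-6 alongside compound; SIE-controlled beta-lactamase reporter measured as 460/530 nm FRET emission ratio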); conditions: ME-180 (cervical carcinoma) SIE beta-lactamase reporter, IL-6 stimulated, 5 h
Procedure, shortened: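 Overnight-plated ME-180 cells bearing a STAT Inducible Element beta-lactamase reporter; 5 h co-exposure to compound and 40 pM IL-6; values normalized to 300 pM IL-6 and 125 nM JAK inhibitor controls.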

[14] = target: Guanine nucleotide-binding protein G(i) subunit alpha-1 (Homo sapiens) (UniProt P63096); test: qHTS Assay for Inhibitors of RGS12 GoLoco Motif Activity (Green Fluorophore) (AID 879);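 also: negative values mean loss of peptide binding seen as reduced polarization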
Chain of Guanine nucleotide-binding protein G(i) subunit alpha-1 (Homo sapiens) (P63096 whole entry, looked up): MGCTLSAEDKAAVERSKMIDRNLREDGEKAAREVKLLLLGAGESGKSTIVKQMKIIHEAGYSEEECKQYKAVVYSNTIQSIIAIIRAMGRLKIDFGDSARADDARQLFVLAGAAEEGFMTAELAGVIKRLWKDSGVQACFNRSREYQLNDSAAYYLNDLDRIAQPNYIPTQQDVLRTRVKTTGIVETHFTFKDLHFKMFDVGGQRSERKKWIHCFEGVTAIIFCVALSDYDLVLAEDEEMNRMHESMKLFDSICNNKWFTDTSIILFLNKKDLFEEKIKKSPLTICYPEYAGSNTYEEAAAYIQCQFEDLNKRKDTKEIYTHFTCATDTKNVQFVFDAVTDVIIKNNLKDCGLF
Procedure, shortened: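 A drop in FITC polarization marked displacement of the FITC-tagged RGS12 GoLoco peptide (10 nM) from Gαi1 (50 nM). Compounds were incubated 10 min at room temperature in Tris pH 7.5 buffer containing 150 mM NaCl, 0.1 mM GDP and 0.05% NP40; unlabeled peptide titration served as control.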

[15] = target: Pyruvate kinase (Leishmania mexicana) (UniProt Q27686); test: qHTS Validation Assay for Inhibitors of Leishmania Mexicana Pyruvate Kinase (AID 945)
Procedure, shortened: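 The enzyme is a highly purified E451W mutant of LmPYK used at 0.2 nM. It converts 0.5 mM PEP and 0.1 mM ADP over 1 h at room temperature; product ATP is quantified by luciferase luminescence relative to DMSO controls.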

[16] = target: Pyruvate kinase PKM (Homo sapiens) (UniProt P14618); test: qHTS Assay for Activators of Human Muscle Pyruvate Kinase (AID 954; active = well fitted curve in the direction sought with a large enough effect, not every such curve was filed as active)
Chain of Pyruvate kinase PKM (Homo sapiens) (P14618 whole entry, looked up): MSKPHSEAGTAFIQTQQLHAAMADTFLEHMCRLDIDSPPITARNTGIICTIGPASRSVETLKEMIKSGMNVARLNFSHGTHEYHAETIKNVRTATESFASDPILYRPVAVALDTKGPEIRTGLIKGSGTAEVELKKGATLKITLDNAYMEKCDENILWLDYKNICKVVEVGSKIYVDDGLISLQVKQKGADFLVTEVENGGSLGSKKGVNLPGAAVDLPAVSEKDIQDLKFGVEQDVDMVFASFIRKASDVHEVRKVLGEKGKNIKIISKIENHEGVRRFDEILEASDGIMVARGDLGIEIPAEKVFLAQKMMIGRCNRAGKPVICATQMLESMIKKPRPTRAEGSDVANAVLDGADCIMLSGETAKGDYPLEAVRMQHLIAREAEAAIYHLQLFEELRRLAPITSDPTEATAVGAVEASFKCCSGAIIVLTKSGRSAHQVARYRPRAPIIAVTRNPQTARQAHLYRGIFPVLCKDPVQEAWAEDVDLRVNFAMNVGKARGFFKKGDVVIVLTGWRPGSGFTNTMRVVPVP
Procedure, shortened: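 Screening used highly purified human pyruvate kinase M2 under submaximal activity, with PEP at its Km and ADP below Km. After an hour at room temperature, ATP was read by luciferase luminescence.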

[17] = target: Alpha-galactosidase A (Homo sapiens) (UniProt P06280); test: Counterscreen for Glucocerebrosidase Inhibitors: qHTS Assay for Human alpha-Galactosidase at pH 4.5 (AID 992)
Chain of Alpha-galactosidase A (Homo sapiens) (P06280 whole entry, looked up): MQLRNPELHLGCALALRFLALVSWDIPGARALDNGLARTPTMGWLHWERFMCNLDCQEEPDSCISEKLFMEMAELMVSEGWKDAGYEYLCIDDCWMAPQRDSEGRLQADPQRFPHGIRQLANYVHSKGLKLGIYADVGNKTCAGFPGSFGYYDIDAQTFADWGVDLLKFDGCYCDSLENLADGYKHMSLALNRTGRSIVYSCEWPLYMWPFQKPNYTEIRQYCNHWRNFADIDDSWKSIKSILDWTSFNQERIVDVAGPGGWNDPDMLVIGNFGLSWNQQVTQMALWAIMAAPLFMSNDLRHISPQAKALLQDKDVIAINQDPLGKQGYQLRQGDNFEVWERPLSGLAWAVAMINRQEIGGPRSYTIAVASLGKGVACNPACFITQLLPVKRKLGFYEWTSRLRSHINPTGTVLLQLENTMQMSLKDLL
Procedure, shortened: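 Each compound is preincubated briefly with 2 nM enzyme before substrate addition (80 uM); plates then sit 20 min at ambient temperature, are quenched with 1M NaOH/1M glycine, and read fluorometrically.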

[18] = target: alpha-glucosidase (Oryza sativa, rice) (UniProt Q653V4); test: Counterscreen for Glucocerebrosidase Inhibitors: qHTS Assay for Rice alpha-Glucosidase at pH 5.0 (AID 997)
Procedure, shortened: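 Endpoint fluorogenic assay at pH 5.0: compounds (0.7 nM to 77 uM) titrated against 4 nM rice enzyme and 400 uM 4-MU-alpha-glucoside for 20 min at room temperature; NaOH/glycine stop, read ex 365/em 440 nm, Hill-fitted AC50.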

[19] = target: Cytochrome P450 3A4 (Homo sapiens) (UniProt P08684); test: qHTS Assay for Activators of Cytochrome P450 3A4 (AID 885); also: nearly all actives have a fitted effect of over 65% in size
Chain of Cytochrome P450 3A4 (Homo sapiens) (P08684 whole entry, looked up): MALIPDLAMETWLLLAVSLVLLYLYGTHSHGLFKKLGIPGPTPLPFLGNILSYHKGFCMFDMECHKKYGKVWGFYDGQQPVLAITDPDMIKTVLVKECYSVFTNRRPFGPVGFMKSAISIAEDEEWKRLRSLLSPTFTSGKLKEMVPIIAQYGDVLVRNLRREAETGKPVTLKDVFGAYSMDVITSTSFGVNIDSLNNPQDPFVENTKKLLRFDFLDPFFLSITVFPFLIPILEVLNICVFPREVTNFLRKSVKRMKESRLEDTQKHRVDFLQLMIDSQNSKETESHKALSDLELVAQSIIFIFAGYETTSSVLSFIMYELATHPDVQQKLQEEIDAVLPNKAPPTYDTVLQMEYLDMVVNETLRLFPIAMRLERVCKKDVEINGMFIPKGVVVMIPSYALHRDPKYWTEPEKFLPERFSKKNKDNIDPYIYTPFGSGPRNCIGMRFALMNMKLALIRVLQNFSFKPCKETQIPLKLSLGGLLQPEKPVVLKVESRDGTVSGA
Procedure, shortened: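 Using 20nM recombinant human CYP3A4 in potassium phosphate (200mM), substrate Luciferin-PPXE at 25uM, luminescent luciferin detection followed a 60-min RT NADPH reaction; data scaled to 57 uM ketoconazole.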

[20] = measured here: cell count channel max response
[21] = measured here: lipid channel max response

C[C@H](C[C@H](N)C(=O)O)C(=O)O
Potency [1]: 31.6 µM (active)
Potency [2]: > 46 µM (inactive)
Potency [3]: > 46 µM (inactive)
Potency [4]: inactive
Potency [5]: inactive
activity change, negative = inhibition ([6]; at 57.5 µM (top of the series)): -1.92% (inactive)
max response [6, 20]: -13.2%
max response [6, 21]: -13.5%
Potency [7]: inactive
Potency [8]: inactive
Potency [9]: inactive
Potency [10]: inactive

C[C@@](N)(C(=O)O)c1ccc(C(=O)O)cc1
activity change, negative = inhibition [11]: 2.6% (inactive)
Potency [1]: inactive
activity change, negative = inhibition [12]: 6.09% (inactive)
activity, negative = inhibition ([13]; at 38 µM (top of the series)): 4.5% (inactive)
Potency [2]: > 46 µM (inactive)
Potency [3]: > 46 µM (inactive)
Potency [4]: inactive
Potency [5]: inactive
outcome [14]: inactive
Potency [15]: inactive
outcome [16]: inactive
outcome [17]: inactive
outcome [18]: inactive
activity change, negative = inhibition ([6]; at 57.5 µM (top of the series)): -1.38% (inactive) and 3.86% (inactive)
max response [6, 20]: -12.7% and -2.32%
max response [6, 21]: -13.1% and 2.03%
Potency [7]: inactive
Potency [8]: inactive
Potency [9]: inactive
Potency [10]: inactive

C1=C(CN2CCOCC2)COc2c1cccc2OC[C@@H]1CNCCO1
Potency [1]: 12.6 µM (active)
Potency [2]: > 46 µM (inactive)
Potency [3]: > 46 µM (inactive)
Potency [4]: inactive
Potency [5]: inactive
Potency [19]: inactive
activity change, negative = inhibition ([6]; at 57.5 µM (top of the series)): 0.797% (inactive)
max response [6, 20]: 5.43%
max response [6, 21]: 3.99%
Potency [7]: inactive
Potency [8]: inactive
Potency [9]: inactive
Potency [10]: inactive

CCS(=O)(=O)N(C)[C@@H]1c2cc(C#N)ccc2OC(C)(C)[C@H]1O
Potency [1]: 20 µM (active) and inactive
Potency [2]: > 46 µM (inactive)
Potency [3]: > 46 µM (inactive)
Potency [4]: inactive
Potency [19]: inactive
activity change, negative = inhibition ([6]; at 57.5 µM (top of the series)): 2.68% (inactive) and 2.28% (inactive)
max response [6, 20]: 17.8% and 15.2%
max response [6, 21]: 22.1% and 18.9%
Potency [7]: inactive
Potency [8]: inactive
Potency [9]: inactive
Potency [10]: inactive

O=C(O)Cc1cc2ccccc2nc1C(=O)O
Potency [1]: inactive
Potency [2]: > 46 µM (inactive)
Potency [3]: > 46 µM (inactive)
Potency [4]: inactive
Potency [5]: inactive
activity change, negative = inhibition ([6]; at 57.5 µM (top of the series)): -1.15% (inactive)
max response [6, 20]: 1.68%
max response [6, 21]: 0.785%
Potency [7]: inactive
Potency [8]: inactive
Potency [9]: inactive
Potency [10]: inactive

CNCC[C@H](Oc1ccccc1OC)c1ccccc1
activity change, negative = inhibition [11]: 26.3% (inactive)
Potency [1]: 12.6 µM (active) and 10 µM (active) and 15.8 µM (active)
activity, negative = inhibition ([13]; at 17.2 µM (top of the series)): -0.439% (inactive)
activity, negative = inhibition ([13]; at 38 µM (top of the series)): 4.82% (inactive)
Potency [4]: inactive
Potency [5]: inactive
outcome [14]: inactive
Potency [19]: inactive
Potency [15]: inactive
outcome [16]: inactive
outcome [17]: inactive
outcome [18]: inactive
activity change, negative = inhibition ([6]; at 25.7 µM (top of the series)): -2.76% (inactive)
max response [6, 20]: -10.8%
max response [6, 21]: -15.9%
Potency [7]: inactive
Potency [8]: inactive
Potency [9]: inactive
Potency [10]: inactive
